Bioassay records: PubChem, The Scripps Research Institute Molecular Screening Center
The list is not random: actives were taken first. Their share in the collection is about 4.1%.
hcDAF12 agonist = H. contortus DAF-12 nuclear receptor activators, primary screen, cell-based, luminescence, HEK293, lit1-tk-luc reporter | 1.4% of 370,000 active | HEK293 hcDAF-12 lit1-tk-luc reporter; 0% DMSO, 100% Δ7-dafachronic acid | AID 652067, 2013 | activation, % at 6.8 µM;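 active = activation above the mean of all tested compounds plus 3 SD, cut at about 5.5% in these data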;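 note: 100% = response to 3 µM Δ7-dafachronic acid high control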
DAX1 inh-1 = DAX1 (NR0B1) inhibitors on StAR promoter, primary screen, cell-based, luminescence, SF-1 (NR5A1), full-length DAX-1. HEK293T StAR-luciferase reporter, SF-1/DAX-1 repression relief. 1.1% of 370,000 active. inhibition, % at 6.8 µM;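 active = inhibition above the mean over all tested compounds plus 3 SD, cut at about 3.6% in these data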;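 note: 0% = DAX-1 cells with DMSO and 100% = cells lacking DAX-1 with DMSO; higher inhibition means more luminescence from relief of DAX-1 repression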
ssDAF12 agonist = S. stercoralis DAF-12 nuclear receptor activators, primary screen, cell-based, luminescence, HEK293, GRIP1 co-expression, lit1-tk-luc | 1% of 370,000 active | HEK293 ssDAF-12/GRIP1 lit1-tk-luc reporter; % of 3 µM dafachronic acid response | AID 652126, 2013 | activation, % at 6.8 µM;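 active = activation above the mean over all tested compounds plus 3 SD, cut at about 0.9% in these data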;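 note: 0% = DMSO-only wells and 100% = 3 µM delta7-dafachronic acid wells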
hgDAF12 agonist = H. glycines DAF-12 receptor agonists, primary screen, cell-based, luminescence, HEK293, GAL4 fusion, UAS-luciferase; Nuclear hormone receptor DAF-12 (Heterodera glycines), GAL4 fusion; activation, % at 6.8 µM; HEK293 GAL4-hgDAF12 UAS-luciferase reporter, agonist luminescence; normalized to butyrate control; 1.8% of 370,000 active; AID 687014, 2013;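 active = activation above a cutoff set at the mean of all screened compounds plus 3 SD, cut at about 10% in these data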;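 note: 0% = DMSO wells and 100% = sodium butyrate wells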
DAX1 inh-2 = DAX1 (NR0B1) inhibitors, primary screen, cell-based, HEK293, Gal4-DAX1, luciferase luminescence; HEK293 Gal4-DAX1 luciferase reporter; 0.99% of 340,000 active; AID 504766, 2011; inhibition, % at 6.75 µM;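 active = inhibition above the mean over all tested compounds plus 3 SD, cut at about 4.2% in these data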;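 note: 0% = DAX1-transfected cells with DMSO and 100% = empty-vector control cells with DMSO; inhibition shows as a rise in luminescence from relieved DAX1 repression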
hgDAF12 conf = H. glycines DAF-12 receptor agonists, confirmation, cell-based, luminescence, HEK293, GAL4-LBD fusion | 80% of 3,300 active | shares compounds with hgDAF12 agonist | activation, % at 6.8 µM | HEK293 GAL4-hgDAF12 luciferase reporter, agonist mode; percent of butyrate response;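 active = mean activation over triplicate wells above the hit cutoff derived from the earlier primary screen, cut at about 11% in these data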;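 note: 0% = DMSO low control and 100% = 2 mM sodium butyrate high control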
LXR ag 2 = LXR agonists, Gal4 luciferase reporter, confirmation, counter-screen for hgDAF-12 agonist project, cell-based, luminescence, HEK293, H. glycines campaign; AID 743051, 2013; activation, % at 6.8 µM; 3,300 tested, under 10 active; shares compounds with hgDAF12 agonist; 24 h;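 active = mean activation of the triplicate above a set limit carried over from the primary screen, none filed active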
Target sequence (P55055 whole entry, looked up, the tested form may be a part): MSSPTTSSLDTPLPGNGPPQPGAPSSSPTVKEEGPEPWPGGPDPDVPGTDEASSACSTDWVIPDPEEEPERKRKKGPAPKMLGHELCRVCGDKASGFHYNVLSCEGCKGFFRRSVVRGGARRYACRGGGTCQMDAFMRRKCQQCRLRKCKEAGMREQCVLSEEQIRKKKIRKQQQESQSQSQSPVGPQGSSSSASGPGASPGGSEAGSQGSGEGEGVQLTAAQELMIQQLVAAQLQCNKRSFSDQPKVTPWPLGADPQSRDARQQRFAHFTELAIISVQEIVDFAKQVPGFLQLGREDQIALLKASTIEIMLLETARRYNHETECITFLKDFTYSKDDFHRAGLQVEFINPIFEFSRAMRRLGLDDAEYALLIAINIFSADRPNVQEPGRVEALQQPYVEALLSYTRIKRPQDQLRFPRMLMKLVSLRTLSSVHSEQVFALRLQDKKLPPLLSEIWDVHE
The depositor's hits bear a star; · = no result shown.

SMILES	hcDAF12 agonist	DAX1 inh-1	ssDAF12 agonist	hgDAF12 agonist	DAX1 inh-2	hgDAF12 conf	LXR ag 2
Cc1ccsc1C(=O)NNC(=O)C1CC=CCC1C(=O)O (configuration not stated)	5	4.2*	1.4*	17*	2	5	0
COc1ccc(-n2c(O)c(/C=N/NS(=O)(=O)c3ccc(C)c([N+](=O)[O-])c3)c3ccccc3c2=O)cc1OC	0	0	-1	0	0	·	·
N#C/C(=C\c1ccccn1)c1nc2ccccc2s1	3	0	0	4	1	·	·
COc1ccc(NC(=O)N2CCN(C(=O)c3ccco3)CC2)c(OC)c1	0	0	0	-3	0	·	·
O=C(OCc1ccccc1)N1CCC2CC1c1ccc(N3CCNCC3)cc12 (configuration not stated)	4	-1	0	14*	0	8	0
COc1cccc(C(=O)Nc2cc3c(cc2Cl)OCCCO3)c1	2	4	0	14*	2	14*	0
CCn1c(SCC(=O)Nc2ccc(S(=O)(=O)Nc3cc(C)nc(C)n3)cc2)nc2sc(C)c(C)c2c1=O	-1	-1	-2	5	·	·	·
O=C(NCC1CCCO1)c1cc(-c2ccccc2F)no1 (configuration not stated)	5.6*	1	0	20*	2	33*	0
O=C(NS(=O)(=O)c1ccccc1[N+](=O)[O-])[C@H]1O[C@@H](n2ccc(=O)[nH]c2=O)[C@H](O)[C@@H]1O	-1	0	-1	15*	·	4	0
Cc1nc(NC(=O)c2ccc3c(c2)OCO3)ccc1Br	2	3	0	16*	4.3*	14*	1
Cc1c(N=C2C=C(Br)C(=O)C(Br)=C2)c(=O)n(-c2ccccc2)n1C	-1	0	-2	-4	3	·	·
COn1c(-c2ccc(Cl)cc2)nc2ncccc21	3	0	0	13*	1	11*	0
CCN1CNC(=S)N(CCc2ccccc2)C1	1	0	-1	0	-1	·	·
O=C(Cn1nnc(-c2cccs2)n1)N1CCOCC1	-1	0	-2	0	3	·	·
O=c1ccn([C@@H]2O[C@H](CNCc3cccn3-c3ccncc3)[C@@H](O)[C@H]2O)c(=O)[nH]1	0	0	-1	0	·	·	·
NS(=O)(=O)c1ccc(NC(=O)CSC2CCCCC2)cc1	-1	1	-1	2	0	·	·
CCOc1ccc(-c2n[nH]c(C(=O)NN)c2C)cc1	3	1	-1	16*	3	2	0
O=c1[nH]c2ccccc2n2c(-c3ccncc3)nnc12	1	0	0	0	2	·	·
O=C(NCCc1ccccc1)c1n[nH]c2ccccc12	5.7*	3	0	15*	1	13*	1
CCc1cc2c(nc1CC)CCCN2S(=O)(=O)c1cccs1	-2	1	-1	-2	·	·	·
O=C(CC1CCCC1)N1CCN(S(=O)(=O)c2cccc(Br)c2)CC1	2	0	-1	1	1	·	·
CCc1ccc(Nc2nnc(SCC(=O)Nc3sccc3C(N)=O)s2)cc1	2	0	-1	8	-1	·	·
COc1ccccc1/C=N\N=C(\N)c1ccccn1	6.0*	3.9*	1.1*	13*	0	14*	1
Cc1nnc(SCC(=O)Nc2ccc(-c3nc4ccccc4s3)cc2)s1	6.0*	4	1	20*	3	20*	1
COc1ccc2nc(NC(=O)Nc3ccccc3OC)sc2c1	2	2	0	9	3	·	·
SMILES	hcDAF12 agonist	DAX1 inh-1	ssDAF12 agonist	hgDAF12 agonist	DAX1 inh-2	hgDAF12 conf	LXR ag 2
COC(=O)c1ccc(/C=C(\C#N)c2ccccn2)cc1	3	3	1.5*	15*	5.0*	14*	1
O=C(N[C@H](C(=O)N1CCC[C@H]1C(=O)NC1CCCC1)c1ccccc1)c1ccc(Cl)cc1Cl	-2	-1	-1	-3	·	·	·
CCCCOc1ccc(C(=O)n2ccc3ccc(-c4ccc5ccn(Cc6cccc(C(=O)OC)c6)c5c4)cc32)cc1	2	-1	-1	-2	·	·	·
COc1ccc(C(=O)NCc2ccc(-c3nc4ccccc4s3)cc2)cc1OC	-1	0	0	5	0	·	·
CCC(=O)Nc1cccc(-c2ccc(N3CCC(C)CC3)nn2)c1	5.8*	2	1.0*	18*	1	13*	1
COc1ccc(C(=O)Nc2nc3ccccc3s2)cc1OC	3	3	0	19*	2	14*	1
CC(=O)Nc1ccc(C)c([N+](=O)[O-])c1	-3	0	-1	-1	-1	·	·
COc1cccc(/C=N/NC(=S)Nc2cccc(C(=O)O)c2)c1O	-1	2	-1	17*	-5	4	0
Cc1ccc(-c2nc3ccc(Cl)cc3n2OC(C)C(=O)O)cc1 (configuration not stated)	4	3	0	23*	2	13*	1
Cn1cccc1C(=O)C(=O)Nc1cc(Cl)cc(Cl)c1	-1	1	0	4	0	·	·
Cc1ccc(/C=N/NC(=O)c2ccoc2C)o1	5	2	0	14*	1	4	0
CC(OC(=O)c1cccc(S(=O)(=O)N2CCOCC2)c1)C(=O)NC1CCCCC1C (configuration not stated)	0	0	-1	18*	0	0	0
O=C(Nc1ccc2ccccc2n1)C1CCCCC1	2	2	0	15*	·	16*	1
CCn1c(SCC(=O)Nc2ccccc2)nc2c(c1=O)SCC2	0	0	-1	3	1	·	·
COc1ccc(-n2c(Cc3cc(=O)[nH]c(=O)[nH]3)nnc2SCC(=O)N2CCC(C)CC2)cc1	0	0	-1	-1	2	·	·
CC(=O)c1ccc(NC(=O)/C(Cl)=C/c2ccccc2)cc1	4	3	0	17*	2	12*	1
CCOc1ccc(N2C(=O)c3ccccc3C2O)cc1 (configuration not stated)	4	3.8*	0	20*	2	9	0
CCC(=O)Nc1cccc(NC(=S)NC(=O)c2cc3ccccc3o2)c1	5	2	1	16*	2	22*	1
